# Assay results taken from PubChem BioAssay AID1851 (National Center for Advancing Translational Sciences (NCATS), 2009).
# About 5,800 (36%) of roughly 16,000 compounds were called active. Roughly 23% stayed inconclusive and do not appear here. The call rests on the fitted dose curve; in most records, active means well fitted curve in the direction sought with a large enough effect; inconclusive means small, poorly fitted or top-dose-only effect, or effect the other way; inactive means no such curve, though single readings can be large or run the other way. Some of the results follow.
# Target: Cytochrome P450 2C19 (Homo sapiens) (UniProt P33261)
# Experiment: Cytochrome panel assay with activity outcomes
# Conditions: recombinant CYP, pro-luciferin dealkylation, luminescence, p450-cyp2c19; series mostly up to 57.1 µM; activity, negative = inhibition: at the top concentration
# On the % scale 0 is the no-effect control and ±100 the full control effect.
# Cytochrome P450 2C19 (Homo sapiens), sequence (P33261 whole entry, looked up): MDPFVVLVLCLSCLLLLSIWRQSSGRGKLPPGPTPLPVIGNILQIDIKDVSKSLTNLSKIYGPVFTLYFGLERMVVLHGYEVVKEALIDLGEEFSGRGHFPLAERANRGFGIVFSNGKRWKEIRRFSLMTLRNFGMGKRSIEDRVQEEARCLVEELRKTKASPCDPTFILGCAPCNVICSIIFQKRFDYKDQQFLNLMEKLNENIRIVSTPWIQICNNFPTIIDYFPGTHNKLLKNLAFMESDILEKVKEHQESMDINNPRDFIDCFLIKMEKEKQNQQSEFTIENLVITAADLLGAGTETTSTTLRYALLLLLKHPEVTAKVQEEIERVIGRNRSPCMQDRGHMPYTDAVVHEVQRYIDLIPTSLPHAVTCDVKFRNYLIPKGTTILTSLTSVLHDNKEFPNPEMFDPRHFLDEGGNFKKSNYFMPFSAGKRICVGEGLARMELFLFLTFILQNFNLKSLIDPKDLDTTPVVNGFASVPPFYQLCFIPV
SMILES,"activity, negative = inhibition",AC50
COc1cccc(Cn2c(=O)c(-c3cccs3)nc3cnc(OCc4ccccc4)nc32)c1,-11.8% (inactive),–
CCNS(=O)(=O)c1ccc(NC(=O)c2cc(C(F)(F)F)nn2C)cc1,-28.8% (inactive),–
Cc1ccc(C(=O)CN(C(=O)c2ccc(Cl)cc2)N2C(=O)c3ccccc3C2=O)cc1,–,15.8 µM (active)
COc1ccccc1CN1CC[C@@]2(CCCN(C(C)=O)C2)C1,0.515% (inactive),–
O=C(N/N=C/c1ccc(F)cc1)c1ccc(Br)cc1,-28.4% (inactive),–
COc1ccc2c(c1)N(C[C@@H](C)CN(C)C)c1ccccc1S2,-41.9% [at 25.6 µM] (inactive),–
COc1ccc(C(=O)N2CCCCC2)cc1S(=O)(=O)Nc1ccccc1,-27.1% (inactive),–
NS(=O)(=O)c1cc2c(cc1Cl)N[C@@H](C(Cl)Cl)NS2(=O)=O,4.71% [at 25.6 µM] (inactive),–
C1CCc2c(nc3nnnn3c2NC2CCCC2)C1,-8.75% (inactive),–
Cn1c(=O)c(-c2cccc(C#N)c2)nc2cnc(Oc3ccccc3)nc21,25.2% (inactive),–
O=C(c1cnccn1)N1CCC[C@@]2(CCN(c3ccccn3)C2)C1,7.86% (inactive),–
O=C1c2ccccc2C2=Nc3ccccc3SC(c3ccccc3F)C12 (stereo not given),–,1.58 µM (active)
Cc1ccccc1CSc1nsc(N)n1,–,11.2 µM (active)
COCCn1c(=O)cnc2cnc(Oc3ccc(OC)cc3)nc21,-29.1% (inactive),–
Cc1cn2c(-c3ccncc3)nnc2s1,-27.6% (inactive),–
O=[N+]([O-])c1ccc(/C=N/N/C(=N/c2ccccn2)c2ccccn2)cc1,–,28.2 µM (active)
Cc1ccc(N=CC2=C(O)CC(c3ccco3)CC2=O)cc1 (stereo not given),–,7.94 µM (active)
COc1ccc(C[N+](C)(C)N)cc1OC,22.8% [at 11.4 µM] (inactive),–
CC(C)=CCC/C(C)=C/CO/N=C1/C[C@@H](O)[C@@H](O)[C@@H]2[C@@H]3C(=O)N(C[C@@H]4CCCO4)C(=O)[C@H]3CC[C@@H]12,29.8% [at 11.4 µM] (inactive),–
C/C(=N\NC(=O)c1ccc(Br)cc1)c1ccccc1,–,2.82 µM (active)
C[C@H](C[C@H](N)C(=O)O)C(=O)O,–,inactive
COc1ccc(NC(=O)N2CCCC3(CCN(C(=O)c4cc(C(F)(F)F)cc(C(F)(F)F)c4)CC3)C2)cc1,-35.4% (inactive),–
COc1ccc(CNc2cc(-c3ccccc3OC)ncn2)c(OC)c1,–,2 µM (active)
CCCN1CCC(=NNC(=O)c2ccc(Br)o2)CC1,–,25.1 µM (active)
COc1ccc(OC)c(NC(=O)c2cc3n(n2)C(C(F)(F)F)CC(c2ccc4c(c2)OCO4)N3)c1 (stereo not given),-10.9% (inactive),–

SMILES,"activity, negative = inhibition",AC50
CCC/C=C(\CCC)C(NS(=O)(=O)c1ccc(Cl)cc1)c1ccc(C(=O)OC)cc1 (stereo not given),–,1.58 µM (active)
CCCCOc1ccc(CN2CCC(O)CC2)cc1,6.74% (inactive),–
COc1cc(/C=N/NC(N)=O)c(Br)cc1OCC(=O)Nc1ccccc1C,–,11.2 µM (active)
CCOC(=O)c1ccccc1N/C=C1\CCCCC1=O,–,22.4 µM (active)
Cn1c(=O)c(-c2ccc(Cl)cc2)nc2cnc(Oc3cccc(Cl)c3)nc21,9.78% (inactive),–
Cc1cc(NC(=O)Nc2ccc3c(ccn3C)c2)sn1,–,3.16 µM (active)
CCCCCCN1Cc2ccccc2C1,–,10 µM (active)
CSc1ccc(CNc2ccccc2)cc1,–,0.631 µM (active)
Cc1cnc(CNc2ccnc(-c3cccc(NS(C)(=O)=O)c3)n2)cn1,-3.15% (inactive),–
CC(C)NC(=O)N1CCCC2(CCN(C(=O)c3csnn3)CC2)C1,-6.67% (inactive),–
O=C(O)c1cc(-c2ccc(-c3ccc(-c4cc(C(=O)O)c5cc(Cl)ccc5n4)cc3)cc2)nc2ccc(Cl)cc12,-23.2% [at 11.4 µM] (inactive),–
O=S(Cc1cc(Oc2ccccc2)nc(-c2ccccc2)n1)c1ccccc1 (stereo not given),–,2.82 µM (active)
COCC(=O)N1CCC2(CCN(Cc3ccccc3OC)CC2)CC1,15.4% (inactive),–
Cc1[nH]c2ccccc2c1/C=C/c1cc[n+](C)cc1,-13.1% (inactive),–
CN(C)c1ccc(-c2cncnc2NCc2ccccc2)cc1,–,0.398 µM (active)
N#Cc1cccc(-c2nc3cnc(N4CCOCC4)nc3n(C[C@H]3CCCO3)c2=O)c1,11.7% (inactive),–
CCC/C=C(\CCC)C(NS(=O)(=O)c1ccc(Cl)cc1)c1ccccc1 (stereo not given),–,0.398 µM (active)
CC(=O)NCCNc1ncncc1-c1ccccc1CN(C)C,-8.79% (inactive),–
O=C(O)[C@H]1CCCC[C@@H]1C(=O)Nc1nc2ccccc2[nH]1,26.5% [at 11.4 µM] (inactive),–
COc1ccc2cc(C(=O)CCC(=O)O)ccc2c1,–,2 µM (active)
COc1ncc2nc(-c3cccs3)c(=O)n(-c3ccccc3)c2n1,-18.4% (inactive),–
Cc1nc(SCC(=O)Nc2c(C)n(C)n(-c3ccccc3)c2=O)nc(C)c1C,-7.06% (inactive),–
Clc1ccc2c(c1)C=Nc1c(NCc3ccccc3)ncnc1O2,-48.4% (inactive),–
OCCN1CCN(C(=S)c2ccc(Br)cc2)CC1,–,4.47 µM (active)
COc1cccc(Sc2cc(N3CCOCC3)nc(-c3ccccc3)n2)c1,–,14.1 µM (active)
